Consider 69 molecules from PMC4552634, “A New Set of Chemical Starting Points with Plasmodium falciparum Transmission-Blocking Potential for Antimalarial Drug Discovery” (PLoS ONE, 2015).

Screen size: about 13,000 compounds; about 3,200 (25%) showed an effect of 50% or more. The list shows a part of the results.

The subject of this assay is P. falciparum stage V gametocytes. Details: BacTiter-Glo ATP luminescence viability of purified stage V gametocytes in 384-well plates, per cent inhibition versus DMSO. The following applies: 48 h, 5 µM; inhibitor.
In the case of `Cc1[nH]c(C)c(-c2ccc(Oc3ccc(Cl)cc3)cc2)c(=O)c1Br` [TCMDC-137420], the % Inhibition – broadly, the relative decrease from the control value, in per cent – is reported as 17.1%.

As for `CN(C)Cc1cccc(CNC(=O)c2sccc2OCc2ccc(Cl)cc2)c1` [TCMDC-133072], the “% Inhibition” value was 41.43%.

For `C=CCc1cc(Br)ccc1OCCCON1C(N)=NC(N)=NC1(C)C` [TCMDC-131341], the “% Inhibition” value was 13.45%.

As to `Nc1ncc(-c2cn[nH]c2)cc1-c1nc2ccc(Cl)cc2[nH]1` [TCMDC-133560], the “% Inhibition” value is given as -7.229%.

Consider `CC1CC(C)CN(CCCNc2ccc(C(=O)Nc3ccc(C(F)(F)F)cc3)cc2[N+](=O)[O-])C1` (stereo not drawn) [TCMDC-125680], for which the “% Inhibition” value is listed as 38.66%.

`Cc1cc(C2CCN(CCCCNC(=O)c3ccc(-c4ccc(C#N)cc4)cc3)CC2)c(C)cc1OCCO` [TCMDC-138827]: the “% Inhibition” value is -59.1%.

Regarding `O=C(/C=C/c1ccc(Cl)c(Cl)c1)NCCCCCN1CCC(NC(=O)Nc2ccc(OC(F)F)cc2)CC1` [TCMDC-135722], the “% Inhibition” value was -13.06%.

Take `CC1=C(C(=O)Nc2cc3cn[nH]c3cc2F)C(c2cccc(NS(C)(=O)=O)c2)CC(=O)N1` (stereo not drawn) [TCMDC-136177]: the “% Inhibition” value came to 35.05%.

`Cc1cccc2[nH]c(-c3cccc(-c4ccc(NC(=O)CCc5cnc[nH]5)cc4)c3)nc12` [TCMDC-132159]: the “% Inhibition” value was -12.17%.

Turning to `Fc1ccc(N(c2nc(-c3cc(F)cc(C(F)(F)F)c3)cs2)C2CCNCC2)cc1` [TCMDC-136656], the “% Inhibition” value is 103.4%.

Take `CC(C)c1cccc(OCC2CCN(c3ccc(C(=O)Nc4ccccc4)cn3)CC2)c1` [TCMDC-134261]: the “% Inhibition” value was 7.313%.

With `COc1cc(OC)nc(C(Sc2ccc(NC(=O)c3cccs3)cc2)c2ccccc2)n1` (stereo not drawn) [TCMDC-124257], the “% Inhibition” value stood at 44.54%.

With `C#CCOc1ccccc1CN1CCC(N2CCc3cc(NC(=O)c4cc(C)on4)ccc32)C1` (stereo not drawn) [TCMDC-135075], the “% Inhibition” value is given as -4.764%.

In the case of `O=C(Nc1ccc(F)cc1)NC1CCN(CCCCCNC(=O)C2CC2c2ccc(Cl)c(Cl)c2)CC1` (stereo not drawn) [TCMDC-136249], the “% Inhibition” value is given as 82.82%.

Regarding `O=C1C2C3SC(c4c3ccc3ccccc43)C2C(=O)N1c1ccccc1` (stereo not drawn) [TCMDC-123946], the “% Inhibition” value is on record as -5.395%.

Consider `Cc1[nH]c(C)c(-c2ccc(-c3ccccc3C(F)(F)F)nc2)c(=O)c1Br` [TCMDC-135881], for which the “% Inhibition” value was found to be 80.96%.

`Oc1ccc(CCNc2nc(NCCOc3cccc4ccccc34)nc(N3CCNCC3)n2)cc1` [TCMDC-134132]: the “% Inhibition” value is -65.6%.

As for `NCc1cccc(-c2ccc3ccnc(N)c3c2)c1` [TCMDC-136889], the “% Inhibition” value came to 55.02%.

With `c1cc(CNC2CCN(CC3CCCCC3)CC2)cc(-n2ccnc2)c1` [TCMDC-141657], the “% Inhibition” value came out at 70.67%.

For `CS(=O)(=O)CCNCc1ccc(-c2ccc3c(Nc4ccc(Oc5ccccn5)cc4)ccnc3c2)o1` [TCMDC-138444], the “% Inhibition” value is given as 5.347%.

On to `COCc1ccc(CN2CCC(C(=O)Nc3ccc(-c4nc5ccccc5[nH]4)cc3)CC2)o1` [TCMDC-124678], for which the “% Inhibition” value is -40.1%.

With `CCN(c1cc(C)nc(Nc2ccc(Cl)cc2)n1)[C@H]1CCN(Cc2ccccc2)C1` [TCMDC-132205], the “% Inhibition” value is -28.73%.

`CCN(CC)CCCNc1nccc(N2CCc3ncnc(Nc4ccc(OCc5cccc(F)c5)c(Cl)c4)c3C2)n1` [TCMDC-135406]: the “% Inhibition” value was determined as 102.3%.

As for `COc1ccc2nccc([C@@H](O)CN3CCC(NC(=O)c4ccc(Cl)c(Cl)c4)CC3)c2c1` [TCMDC-141036], the “% Inhibition” value came to -20.77%.

In the case of `Clc1ccc(CNc2nc(NCCc3cnc[nH]3)nc(NC3CCCCC3)n2)cc1` [TCMDC-139734], the “% Inhibition” value is on record as -12.92%.

Take `CNCCNc1nccc(N2CCc3ncnc(Nc4ccc(OCc5cccc(F)c5)c(Cl)c4)c3C2)n1` [TCMDC-135478]: the “% Inhibition” value is given as 99.42%.

With `O=C1COc2ccc3ccccc3c21` [TCMDC-123508], the “% Inhibition” value is on record as 4.476%.

As to `CCOC(=O)c1cnc2cc(N3CCCC3)c(Cl)cc2c1OCC` [TCMDC-131990], the “% Inhibition” value was found to be 37.97%.

Turning to `CN1CC=C(c2csc3ccc(NC(=O)Nc4ccc(-c5ccncc5)c5ccccc45)cc23)CC1` [TCMDC-139225], the “% Inhibition” value stood at 89.24%.

As for `O=S(=O)(c1ccccc1Cl)N1CCCCC(c2ccc(C(F)(F)F)cc2)=N1` [TCMDC-134532], the “% Inhibition” value is -26.8%.

`CC1CN(c2ccc(NC(=O)c3cccs3)cc2)CCN1Cc1cccc(F)c1` (stereo not drawn) [TCMDC-135008]: the “% Inhibition” value was determined as -22.55%.

`COc1ccc(-c2ccc(NC(=O)c3ccc(F)cc3)cc2)cc1CNC(C)C` [TCMDC-132515]: the “% Inhibition” value is listed as 64.88%.

On to `CCn1cc(C(=O)O)c(=O)c2cc(F)c(N3CCN(S(=O)(=O)c4ccc(N)cc4)CC3)cc21` [TCMDC-125809], for which the “% Inhibition” value was 2.438%.

`O=C(CCCCCCc1ccccc1)Nc1ccc2nc3c(c(NCc4ccccc4)c2c1)CCCC3` [TCMDC-139063]: the “% Inhibition” value was 91.52%.

With `CC(C)CNCc1ccc(OCc2cccc(COc3ccc(CNCC(C)C)cc3I)c2)c(I)c1` [TCMDC-137260], the “% Inhibition” value is given as 108.7%.

For `N#Cc1cccc(NC(=O)Nc2ccc3c(c2)CCN(C2CCC2)CC3)c1` [TCMDC-136005], the “% Inhibition” value is reported as 22.54%.

On to `COc1ccccc1Nc1nc(C)cc(NCc2ccc(-c3c(C)noc3C)cc2)n1` [TCMDC-133453], for which the “% Inhibition” value is on record as 12.57%.

Consider `CC(=O)Nc1cccc(C(=O)Nc2ccc(-c3cccc(-c4nc5c(C)cccc5[nH]4)c3)cc2)c1` [TCMDC-132141], for which the “% Inhibition” value is -0.1401%.

For the molecule `CCOc1ccccc1C=CC(=O)Nc1ccc2nc(N3CCN(C)CC3)cc(C)c2c1` [TCMDC-123801], the “% Inhibition” value is given as -1.147%.

Turning to `CN(CC1CCC(NC(=O)/C=C/c2ccc(Cl)c(Cl)c2)CC1)C1CCC(c2c[nH]c3ccccc23)CC1` (stereo not drawn) [TCMDC-140213], the “% Inhibition” value is -15.26%.

As for `COc1ccc(CNC2Cc3ccccc3C2)cc1-c1ccc(OC)c(S(=O)(=O)NCCN2CCCC2)c1` [TCMDC-132251], the “% Inhibition” value worked out at 107.6%.

Turning to `COc1ccc2nccc([C@@H](O)CN3CCC(NCc4cc5cc([N+](=O)[O-])ccc5[nH]4)CC3)c2c1` [TCMDC-140693], the “% Inhibition” value was determined as 14.13%.

As for `COc1ccc(CN2CCC2=O)c(OC)c1` [TCMDC-132118], the “% Inhibition” value turned out to be 45.15%.

As to `CCc1ccc(N2C(N)=NC(N)=NC2(C)C)cc1` [TCMDC-137714], the “% Inhibition” value was found to be 18.99%.

Turning to `COc1ccc(CCNCc2ccc3nc(N)c(C)cc3c2)cc1` [TCMDC-138098], the “% Inhibition” value turned out to be 30.17%.

As to `CC(C)NCc1ccc(OCc2cccc(COc3ccc(CNC(C)C)cc3I)c2)c(I)c1` [TCMDC-137259], the “% Inhibition” value is on record as 114.3%.

`Nc1c(Cl)cc(C(O)CNCCCCCCOCCc2ccc(O)cc2)cc1Cl` (stereo not drawn) [TCMDC-132086]: the “% Inhibition” value was found to be 21.31%.

As for `C=Cc1cc(NC(=O)N2CCc3cc(OC)c(C(F)(F)F)cc32)cc(-c2cccnc2)c1` [TCMDC-139030], the “% Inhibition” value worked out at -6.517%.

As for `Cc1c(C(=O)N2CCc3cc4nccc(N5CCN6CCC[C@H]6C5)c4cc32)cnn1-c1ccc(C#N)cc1` [TCMDC-141315], the “% Inhibition” value is recorded as 14.04%.

`CCOc1c(CNCCCCCCNCc2ccc3ccccc3c2OCC)ccc2ccccc12` [TCMDC-137942]: the “% Inhibition” value stood at 73.68%.

Take `CCOc1cc(NCCCNc2ncc([N+](=O)[O-])cc2C)nc2ccccc12` [TCMDC-139265]: the “% Inhibition” value is recorded as -18.92%.

With `COc1ccc2nccc([C@@H](O)CN3CCC(NCc4cn5cc(F)ccc5n4)CC3)c2c1` [TCMDC-140778], the “% Inhibition” value is 43.65%.

Turning to `O=C(Nc1ccccc1)Nc1cccc(-c2nn3c(OCCN4CCCC4)cccc3c2-c2ccncc2)c1` [TCMDC-135539], the “% Inhibition” value worked out at 44.29%.

Take `CCCNCc1ccc(-c2ccc(CNC3Cc4ccccc4C3)cc2)nc1` [TCMDC-141616]: the “% Inhibition” value is on record as 6.713%.

Take `CN(CCC1CCN(C(=O)/C=C/c2ccc(Cl)c(Cl)c2)CC1)C1CCC(c2c[nH]c3ccccc23)CC1` (stereo not drawn) [TCMDC-140107]: the “% Inhibition” value is listed as 60.82%.

For the molecule `CCOc1ccc(-c2nonc2NC(=O)c2cccc(Cl)c2)cc1OCC` [TCMDC-125200], the “% Inhibition” value worked out at 91.59%.

As to `O=C(/C=C/C=C/c1ccccc1)NCCCCCN1CCC(c2c[nH]c3ccccc23)CC1` [TCMDC-139216], the “% Inhibition” value was determined as 106.6%.

For `Cc1cccc(Nc2nc(N[C@@H]3CCCNC3)nc3cc[nH]c(=O)c23)c1` [TCMDC-134835], the “% Inhibition” value was found to be -44.23%.

With `COc1ccc(NC(=O)NC2CCN(CCCOc3ccnc4cc(Cl)ccc34)C2)cc1OC` (stereo not drawn) [TCMDC-136148], the “% Inhibition” value is -28.4%.

Turning to `Cc1nc(N2CCC(C)CC2)c2c3c(sc2n1)CCCC3` [TCMDC-125646], the “% Inhibition” value is given as 3.329%.

As for `CCCCCCN1CCC(NCc2cccc([N+](=O)[O-])c2)CC1` [TCMDC-141205], the “% Inhibition” value is listed as 32.34%.

As for `Cc1cc(-c2c[nH]c3ncc(-c4cccc5ncccc45)cc23)ccc1C(=O)O.O=C(O)C(F)(F)F` [TCMDC-136377], the “% Inhibition” value was 16.5%.

Consider `CCN(CC)C(=O)C(=O)c1c[nH]c2ccc(Cl)cc12` [TCMDC-131976], for which the “% Inhibition” value was 21.68%.

For the molecule `COc1ccc2nccc([C@@H](O)CN3CCC(NCc4cc5ccccc5[nH]4)CC3)c2n1` [TCMDC-140670], the “% Inhibition” value is on record as 14.92%.

Turning to `Cc1ccccc1CNc1ccc2nc(N)nc(N)c2c1` [TCMDC-135439], the “% Inhibition” value amounted to 74.86%.

With `CC(C)C[C@H](NC(=O)c1cc2cc(OCCN3CCNCC3)ccc2o1)C(=O)NC1CC[C@@H](C)N(C(=O)Nc2ccc(Cl)cc2)CC1=O` (stereo partly drawn) [TCMDC-133539], the “% Inhibition” value was 8.489%.

For the molecule `CCC(C)NS(=O)(=O)c1ccc2nc(Nc3ccc(C)c(Cl)c3)n(C3CCCCC3)c2c1` (stereo not drawn) [TCMDC-136233], the “% Inhibition” value was -49.77%.

Take `Cc1nc2ccc3ccc(CNc4ccc(C(=O)CC(CCC(=O)O)C(=O)O)cc4)cc3c2c(=O)[nH]1` (stereo not drawn) [TCMDC-137855]: the “% Inhibition” value is listed as 12.05%.

Turning to `Cc1onc(-c2ccc(Cl)cc2)c1-c1ccnn1S(=O)(=O)c1ccc(Cl)cc1` [TCMDC-123770], the “% Inhibition” value is recorded as 63.51%.
